Experimental data as given in ChEMBL document CHEMBL1157539, “Thousands of chemical starting points for antimalarial lead identification” (Nature, 2010).

Experiments:
Assay type in all cases: functional
[1] = system: Plasmodium falciparum; assay: GSK_TCMDC: Inhibition of Plasmodium falciparum 3D7 in whole red blood cells, using parasite LDH activity as an index of growth. Test compounds present at 2uM
[2] = system: Plasmodium falciparum; assay: GSK_TCMDC: Inhibition of Plasmodium falciparum Dd2 in whole red blood cells, using parasite LDH activity as an index of growth. Test compounds present at 2uM
[3] = system: HepG2; assay: GSK_TCMDC: Percent inhibition of human HepG2 cell line. Test compounds present at 10uM.

Row | Structure (SMILES) | Inhibition [1] | Inhibition [2] | Inhibition [3]
1 | CCN(CC)CCN(Cc1ccc(-c2ccc(C(F)(F)F)cc2)cc1)C(=O)Cn1c(SCc2ccc(F)cc2)cc(=O)c2ccccc21.O=C(O)C(O)C(O)C(=O)O | 100% | 70% | 50%
2 | Cn1nccc1C(=O)NCCNCc1cccc(-c2csc(-c3nc4ccccc4[nH]3)c2)c1.O=C(O)C(F)(F)F | 100% | 2% | 30%
3 | Cc1cc(N[C@@H](Cc2ccccc2)C(=O)NCc2cccs2)nc(Nc2ccccc2)n1.O=C(O)C(F)(F)F | 96% | 36% | 3%
4 | COc1ccc(-c2cccc(CNCc3ccc(F)cc3)c2)cc1S(=O)(=O)NCCN1CCCC1.O=C(O)C(F)(F)F | 100% | 16% | 20%
5 | O=C(NCCCCN1CCC(c2ccc3ccccc3c2)CC1)c1ccc(NC(=O)c2ccc(Cl)cc2)cc1 | 100% | 93% | 24%
6 | CCCCCCCCNCC(O)c1cc(-c2ccc(Cl)cc2)nc2cc(C)ccc12 (centres undefined) | 99% | 99% | 0%
7 | N=C(N)Nc1nc(-c2cccc(NC(=O)NCc3ccc(OC(F)(F)F)cc3)c2)cs1 | 100% | 26% | 0%
8 | O=C(Nc1ccc(-c2nc3ccccc3[nH]2)cc1)c1ccc(S(=O)(=O)N2CCCCCC2)cc1 | 97% | 21% | 8%
9 | O=C(O)C(F)(F)F.O=S(=O)(NCCN1CCCC1)c1ccc(-c2cccc(CNCc3ccc(F)cc3)c2)s1 | 99% | 50% | 48%
10 | NC1CCN(c2nc(NCCCc3ccc(O)cc3)nc(NCc3ccccc3-c3ccc(C(F)(F)F)cc3)n2)CC1.O=C(O)C(F)(F)F | 100% | 88% | 15%
11 | CCc1ccc(C2CCN(CCCCNC(=O)c3ccc(NC(=O)c4ccc(Cl)cc4)cc3)CC2)c(OC)c1 | 100% | 80% | 26%
12 | CC(C)(CNCc1cccc(Oc2ccccc2)c1)c1nc(-c2ccnc(N)n2)c(-c2ccc(Cl)c(O)c2)[nH]1.Cl | 97% | 99% | 28%
13 | CCN(CC)CCN(Cc1ccc(-c2ccc(C(F)(F)F)cc2)cc1)C(=O)Cn1c(CCc2cccc(F)c2F)nc(=O)c2ccc(C)cc21.O=C(O)C(O)C(O)C(=O)O | 99% | 58% | 39%
14 | COc1ccc(C(=O)N2CCC(C(=O)NC(C)c3ccc(-n4ccnc4)cc3)CC2)c2ccccc12 (centres undefined) | 83% | 79% | 12%
15 | O=C(Nc1ccc(Cn2ncc(N3CCCNCC3)c(Cl)c2=O)cc1)Nc1cc(F)cc(C(F)(F)F)c1.O=C(O)C(F)(F)F | 100% | 44% | 35%
16 | CCN(CCCN1CCCCC1)c1cc(C)nc(Nc2cc(Br)ccc2C)n1.O=C(O)C(F)(F)F | 98% | 39% | 32%
17 | FC(F)(F)c1ccc2[nH]c(-c3cccc(-c4cccc(CNCCc5ccncc5)c4)c3)nc2c1.O=C(O)C(F)(F)F | 99% | 97% | 31%
18 | CN1CCCN(Cc2ccc(-c3ccc(NS(=O)(=O)c4cccc5cccnc45)cc3)cc2)CC1.O=C(O)C(F)(F)F | 99% | 85% | 35%
19 | O=C(O)C(F)(F)F.c1ccc(CNCc2cccc(-c3csc(-c4nc5ccccc5[nH]4)c3)c2)cc1 | 100% | 54% | 24%
20 | Cc1ncsc1CCN1C(=O)CC2(C1=O)C(=O)N(Cc1ccccc1)c1ccc(Cl)cc12 (centres undefined) | 86% | 46% | 0%

Row | Structure (SMILES) | Inhibition [1] | Inhibition [2] | Inhibition [3]
21 | CS(=O)(=O)Nc1cccc(-c2cnc3[nH]cc(-c4ccc(CN)cc4)c3c2)c1 | 98% | 95% | 27%
22 | COC(=O)c1cccc(CNCc2ccc(-c3ccc(-c4nc5ccccc5[nH]4)s3)cc2)c1.O=C(O)C(F)(F)F | 100% | 79% | 20%
23 | COc1ccc(N(c2nc(-c3cc(Cl)ccc3Cl)cs2)C2CCNC2)cc1.O=C(O)C(F)(F)F (centres undefined) | 95% | 9% | 21%
24 | CCCCNCc1ccc(OCc2cccc(COc3ccc(CNCCCC)cc3)c2)cc1.Cl | 100% | 35% | 98%
25 | COc1cc2c(cc1COc1ccccc1)CCN1Cc3cc(OC)c(OC)cc3CC21 (centres undefined) | 99% | 84% | 0%
26 | COc1cc2nc(Nc3ccc(C)cc3)nc(Nc3ccc(C)cc3)c2cc1OC.Cl | 100% | 100% | 99%
27 | Cc1cc(NC(=O)Nc2ccc(I)c(OCCN(C)C)c2)ccc1Br.Cl | 100% | 42% | 18%
28 | COc1cc(N(Cc2ccccc2C)S(=O)(=O)Cc2ccccc2[N+](=O)[O-])c(OC)cc1Cl | 94% | 44% | 16%
29 | CCCN(CC1CC1)c1nc(C)nc2c(-c3ccccc3)cc(C)cc12 | 96% | 78% | 72%
30 | COc1cc(NC(=O)/C=C/c2ccccc2OC(F)(F)F)cc(OCCN2CCCCC2)c1.O=C(O)C(=O)O | 96% | 6% | 25%
31 | FC(F)(F)c1ccc2[nH]c(-c3ccc(-c4cccc(CNCCN5CCNCC5)c4)cc3)nc2c1.O=C(O)C(F)(F)F | 92% | 2% | 13%
32 | C=CCC(C)n1ncc2c3c(N)nc(N)nc3ccc21 (centres undefined) | 93% | 95% | 66%
33 | Nc1nc(N)c2cc(N(Cc3ccccc3)Cc3ccccc3)ccc2n1 | 99% | 88% | 69%
34 | Cc1cc(CN2CC[C@H](NC(=O)c3ccc(Cl)c(Cl)c3)C2)ccc1OC1CCN(C)C1.O=C(O)C(F)(F)F (some centres undefined) | 100% | 24% | 71%
35 | COc1ccc(OCC(O)CN(Cc2ccccc2OC)C(=O)Nc2ccc(Br)cc2)cc1 (centres undefined) | 97% | 2% | 8%
36 | COc1ccccc1CCNc1nc(C)cc(NCCC(=O)NCCOc2ccccc2)n1.O=C(O)C(F)(F)F | 85% | 14% | 11%
37 | Cc1ccccc1C1CCN(C2CCC(NC(=O)/C=C/c3cccc(C(F)(F)F)c3)CC2)CC1 (centres undefined) | 100% | 54% | 96%
38 | Cc1nc(C)c(-c2ccc(C(=O)c3ccccc3)cc2)c(O)c1Br | 95% | 96% | 0%
39 | COc1cc(C)nc2ccc(NC(=O)c3ccc(C(=O)Nc4ccc5nc(C)cc(OC)c5c4)cc3)cc12 | 96% | 72% | 27%
40 | COc1ccc(S(=O)(=O)NC2CCN(CCNC(=O)Nc3cc(C)nc4ccccc34)C2)cc1 (centres undefined) | 88% | 41% | 0%

Row | Structure (SMILES) | Inhibition [1] | Inhibition [2] | Inhibition [3]
41 | O=C(O)C(F)(F)F.Oc1ccc(CCCNc2nc(NCc3ccccc3-c3ccccc3)nc(N3CCNCC3)n2)cc1 | 94% | 48% | 39%
42 | FC(F)(F)c1ccc2[nH]c(-c3cccc(-c4ccc(CNCc5cnn(-c6ccccc6)n5)cc4)c3)nc2c1.O=C(O)C(F)(F)F | 100% | 67% | 14%
43 | O=C(CCc1cccnc1)Nc1ccc(-c2cccc(-c3nc4cc(F)ccc4[nH]3)c2)cc1 | 86% | 9% | 67%
44 | COc1cc2c(cc1OCCN1CCC(N)CC1)N(C(=O)/C=C/c1ccccc1Cl)CC2.Cl | 91% | 18% | 19%
45 | Cc1[nH]cnc1Cc1ccc2c(c1O)c1ccccc1n2C | 90% | 16% | 9%
46 | CCCNCc1ccc(-c2ccc(CN(Cc3cnc(C)cn3)C(=O)/C=C/c3ccccc3C)cc2)nc1.O=C(O)C(F)(F)F | 95% | 15% | 7%
47 | O=C(Nc1ccc(Cn2ncc(N3CCCNCC3)c(Cl)c2=O)cc1)Nc1cccc(Oc2ccccc2)c1.O=C(O)C(F)(F)F | 81% | 41% | 8%
48 | O=C(Nc1cccc(CN2CCCN(Cc3ccc(O)cc3)CC2)c1)c1ccc2ccccc2n1.O=C(O)C(F)(F)F | 90% | 22% | 13%
49 | Cn1cc(C2CCN(CCCCNC(=O)c3sc(-c4ccc(C(F)(F)F)cc4)nc3CO)CC2)c2ccccc21 | 95% | 15% | 46%
50 | Cc1cccc2nc(-c3ccc(-c4cccc(CNCCN5CCNCC5)c4)cc3)[nH]c12.O=C(O)C(F)(F)F | 85% | 2% | 9%
51 | CN(C)CCN(C)Cc1cccc(-c2cccc(NC(=O)c3cccc(C#N)c3)c2)c1.O=C(O)C(F)(F)F | 92% | 10% | 0%
52 | CCc1ccc(CN2CCC(CNC(=O)c3cc(-c4cccc(C(F)(F)F)c4)cs3)C2)cc1.O=C(O)C(F)(F)F (centres undefined) | 97% | 48% | 45%
53 | Clc1nc2ccccn2c1C=Cc1ccc2ccccc2n1 | 86% | 75% | 0%
54 | COc1ccc2nccc([C@H](O)CN3CCC(NCc4nc5cccc(F)c5[nH]4)CC3)c2c1.O=C(O)C(=O)O | 98% | 0% | 0%
55 | CC(O)C1CCCCN1C(=O)c1ccc(-c2ccc(-c3nc4cc(F)ccc4[nH]3)cc2)cc1 (centres undefined) | 100% | 99% | 43%
56 | CCCCOc1cc2c(cc1OCC)C(C=Cc1ccc(Cl)cc1Cl)=NCC2.Cl | 97% | 95% | 0%
57 | CCC(CN1C(=O)C(c2ccccc2)(c2ccccc2)N=C1N)c1ccccc1.O=CO (centres undefined) | 98% | 98% | 11%
58 | CNCc1ccc(CN(C)c2nc(N)c3cc(OC)c(OC)cc3n2)cc1.O=C(O)C(F)(F)F | 96% | 3% | 12%
